Test results taken from PMC4552634, “A New Set of Chemical Starting Points with Plasmodium falciparum Transmission-Blocking Potential for Antimalarial Drug Discovery” (PLoS ONE, 2015).
In all, about 13,000 compounds went through this assay and about 3,200 (25%) showed an effect of 50% or more. The list shows a part of the results.

test system: P. falciparum stage V gametocytes; set-up: BacTiter-Glo ATP luminescence viability of purified stage V gametocytes in 384-well plates, per cent inhibition versus DMSO; details: 48 h, 5 µM; inhibitor

SMILES | % Inhibition [%]
O=C(O)C(F)(F)F.c1ccc(-c2ccc(CNCc3ccc(-c4cccc(-c5nc6ccccc6[nH]5)c4)cc3)s2)nc1 [TCMDC-132571] | 17.42
N=C(N)c1ccc(NC(=O)c2cc(Sc3ccc(O)c(C(=O)Nc4ccc(C(=N)N)cc4)c3)ccc2O)cc1 [TCMDC-136287] | -39.81
Cl.OCCNc1nc(Nc2ccc(F)cc2)nc2ccccc12 [TCMDC-123640] | -1.104
Cn1ccnc1CNC(=O)c1ccc(-c2ccc(-c3nc4cc(C(F)(F)F)ccc4[nH]3)s2)cc1 [TCMDC-132353] | 3.481
O=C(Cc1cccc(OCCCN(Cc2cccc(C(F)(F)F)c2Cl)CC(c2ccccc2)c2ccccc2)c1)NCc1ccco1 [TCMDC-141563] | 90.42
OC(CNCc1ccccc1Oc1ccccc1)c1cc(Br)cs1 (centres unmarked) [TCMDC-141369] | 34.47
Cc1cc2nc(-c3ccc(C(=O)NCc4cccc(F)c4)cc3)[nH]c2cc1C [TCMDC-140432] | -28.29
N#CCSc1nnc(-c2ccccc2)c2ccccc12 [TCMDC-123867] | 67.4
Cc1cc(NN=Cc2ccccn2)c2cc(F)ccc2n1 [TCMDC-142020] | 16.37
O=C(NC1CCCCN(Cc2ccc3c(c2)OCCO3)C1)c1cc(-c2ccccc2F)cs1 (centres unmarked) [TCMDC-134517] | -15.69
COCCNCc1ccc(-c2ccc(CN(C(=O)Nc3ccccc3)C3CCN(Cc4ccccc4)CC3)cc2)cc1 [TCMDC-140600] | 51.26
O=C(NC1CCC(CCN2Cc3cccc(C(F)(F)F)c3C2)CC1)c1cccc(-c2cccnc2)c1 (centres unmarked) [TCMDC-139602] | -51.73
Cc1[nH]c(C)c(-c2ccc(Br)cc2)c(=O)c1Cl [TCMDC-135043] | 62.53
COc1nc2c(CCN3CC[C@H](NCc4ccc5c(c4)NC(=O)CO5)[C@H](O)C3)c(Cl)cnc2cc1F [TCMDC-135805] | -8.55
CCCCCN1CCCC(NS(=O)(=O)c2cccc(C(=O)Nc3cccc(C(F)(F)F)c3)c2)C1 (centres unmarked) [TCMDC-132768] | 75.62
CCc1ccc(O)c(-c2cc(C(=O)Nc3cccnc3)[nH]n2)c1 [TCMDC-125321] | -26.21
O=C(/C=C/c1ccc(Cl)c(Cl)c1)N1CCC(CCN2CCC(c3c[nH]c4ccccc34)CC2)CC1 [TCMDC-139620] | 8.374
CC(C)/C(=C(/F)CN1C(=O)C(NC(=O)c2cc3ccccc3[nH]2)C(=O)N(c2ccccc2)c2ccccc21)c1ccccc1 (stereo not drawn) [TCMDC-131897] | 34.22
CNC(=O)c1ccccc1Nc1nc(Nc2ccc(N3CCN(C)CC3)nc2)ncc1C [TCMDC-134123] | 57.48
C#CCNCc1ccc(-c2ccc(-c3nc4cc(C(F)(F)F)ccc4[nH]3)s2)cc1.O=C(O)C(F)(F)F [TCMDC-132805] | -48.9
Cc1[nH]c2ccc(NS(C)(=O)=O)cc2c1C1CCN(CC2CCN(C(=O)/C=C/c3ccc(Cl)c(Cl)c3)CC2)CC1 [TCMDC-140125] | -39.53
FC(F)(F)c1ccc2[nH]c(-c3ccc(-c4cccc(CNCc5cnn(-c6ccccc6)n5)c4)s3)nc2c1.O=C(O)C(F)(F)F [TCMDC-132968] | -47.17
COc1cc([N+](=O)[O-])ccc1NC(=O)c1cc(Cl)ccc1O [TCMDC-124051] | 28.26
CCCc1cc(=O)[nH]c(-n2nc(C)cc2NC(=O)C(CC)c2ccccc2)n1 (stereo not drawn) [TCMDC-124941] | 11.79
CCc1ccnc2c(N3CCCC3=O)cc(C(=O)N[C@@H](Cc3ccccc3)[C@H](O)CNC3CCOCC3)cc12 [TCMDC-135882] | -3.363

SMILES | % Inhibition [%]
CCC[C@@H]([C@@H](CC(C)C)C(=O)N[C@@H](CCCNc1nccc(C(F)(F)F)n1)C(=O)Nc1nccs1)N(O)C=O [TCMDC-137458] | 53.7
COc1ccccc1CCNC(=O)c1cnc(N2CCN(c3ccncc3)CC2)c(Cl)c1 [TCMDC-134595] | 89.83
CC(Cc1ccc(CNC(=O)NCc2ccc(CC(C)NCCc3cccc(Cl)c3)cc2)cc1)NCCc1cccc(Cl)c1 (centres unmarked) [TCMDC-139648] | 111.4
CN1CCC(Oc2ccc(CN3CC[C@H](NC(=O)c4ccc(F)c(F)c4)C3)c3ccccc23)C1 (stereo partly drawn) [TCMDC-135278] | 72.64
CC(C)C[C@H](NC(=O)c1cc2ccccc2s1)C(=O)N[C@H]1CCN(Cc2ccc(I)c(OCCN3CCCC3)c2)C1 [TCMDC-140287] | 56
CC(C)(C)c1ccc(NC(=O)c2cccc(CN3CCCN(Cc4cccc(O)c4)CC3)c2)cc1 [TCMDC-135983] | -11.1
FC(F)(F)c1cccc(CNCCCCCNCc2ccc(Cl)cc2)c1 [TCMDC-140403] | 31.4
CCc1cc2c3c(N)nc(N)nc3ccc2n1CC [TCMDC-137851] | 94.91
Cc1nc(-c2ccc(-c3ccc(NC(=O)Nc4ccc(I)c(OCCN(C)C)c4)cc3)c(C)c2)no1 [TCMDC-139107] | -54.47
CCC(C)NC(=O)Nc1cccc(-c2cccc(-c3nc4c(C)cccc4[nH]3)c2)c1 (centres unmarked) [TCMDC-133239] | 36.1
O=C(N/N=C/c1nc2ccccc2[nH]1)c1cccc([N+](=O)[O-])c1 [TCMDC-125792] | 11.6
CC1(C)N=C(N)N=C(N)N1OCCOc1ccc(Cc2ccccc2)cc1 [TCMDC-131618] | 0.9057
COc1ccc2ncc(Cl)c(CCN3C[C@H](CNCc4ccc5c(n4)NC(=O)CS5)[C@H](O)C3)c2n1 [TCMDC-136241] | 10.16
O=C(NCC1CCN(Cc2ccc(F)cc2)C1)c1cc(-c2cccc(C(F)(F)F)c2)cs1 (stereo not drawn) [TCMDC-134481] | 39.58
CCc1c(CCNC/C=C/C=C/CNCCc2ccc(OC)c(OC)c2CC)ccc(OC)c1OC [TCMDC-132061] | 102.8
NC1=NC(c2ccccc2)(c2ccccc2)C(=O)N1CC1CCC1 [TCMDC-136775] | 2.608
Clc1cc(Nc2ccnc3ccc(Br)cc23)ccc1Oc1ccc(Cl)c2ccccc12 [TCMDC-123834] | -13.4
COc1ccc2nccc([C@@H](O)CN3CCC(NC(=O)Cn4nc(-c5ccc(C(F)(F)F)cc5)ccc4=O)CC3)c2c1 [TCMDC-141042] | -2.454
CC(=O)N(Cc1ccccc1-c1ccc(CNCCc2ccccc2)cc1)C1CCN(Cc2ccccc2)CC1 [TCMDC-140525] | 102.9
O=C(NCc1cccc(F)c1)c1ccc(O)c(-c2cc(Cl)cc(Cl)c2)c1 [TCMDC-140157] | -3.983
CN1CCN(CC(=O)Nc2ccc(-c3ccc(-c4nc5cc(C(F)(F)F)ccc5[nH]4)s3)cc2)CC1 [TCMDC-136976] | 14.59
O=S(=O)(Nc1cccc(CCN2CCC(N3CCCCC3)CC2)c1)c1cccc2ccccc12 [TCMDC-134069] | 73
O=C(CSc1n[nH]c(-c2ccccc2Br)n1)c1c[nH]c2ccccc12 [TCMDC-123710] | 82.49
Cc1ccccc1C1CCN(C2CCC(NC(=O)/C=C/c3cccc(F)c3)CC2)CC1 (stereo not drawn) [TCMDC-133505] | -47.31
CCc1ccccc1N1CCN(CCCC(=O)c2ccc(NC(=O)c3cc(Cl)cc(Cl)c3)cc2)CC1 [TCMDC-138229] | -19.19

SMILES | % Inhibition [%]
CCC(=O)Nc1cc(=O)[nH]c2nc(-c3ccc(Cl)cc3)nn12 [TCMDC-125473] | -75.71
Cc1cc(N[C@@H](Cc2ccccc2)C(=O)NCc2cccc(F)c2)nc(NCCc2cccnc2)n1 [TCMDC-134817] | 63.38
Cc1[nH]c2ccccc2c1C1=CCN(CC2CC2C(=O)c2ccccc2)CC1 (centres unmarked) [TCMDC-136870] | 56.06
COc1ccc(Nc2nccc(NCCNC(=O)Nc3ccccc3F)n2)cc1 [TCMDC-133645] | -48.4
O=c1cc(NCCCNCc2[nH]c3cc(Cl)cc(Cl)c3c2Cn2cccn2)[nH]c2ccccc12 [TCMDC-140152] | -2.677
CCOC(=O)c1c(C)n(C2CCCCCC2)c2cc(Br)c(O)cc12 [TCMDC-124588] | -95.43
O=C(Nc1cccc(C(F)(F)F)c1)c1cccc(S(=O)(=O)NCC2CCN(CC3CCCCC3)CC2)c1 [TCMDC-133684] | -26.22
O=c1cc(NCCCN(Cc2ccccc2)Cc2ccccc2)[nH]c2ccccc12 [TCMDC-139368] | -49.11
CCc1c[nH]c2c(N3CCCC3=O)cc(C(=O)N[C@@H](Cc3ccccc3)[C@H](O)CNC(C)(C)c3cccc(OC)c3)cc12 [TCMDC-134404] | 44.35
Cc1csc(NC(=O)c2cn(-c3ccccc3)nc2-c2cccs2)n1 [TCMDC-124531] | 15.91
COc1ccc(NC(=O)c2ccc(OCCCCCCCOc3ccc(C(=O)Nc4ccc(OC)c(N5CCN(C)CC5)c4)cc3)cc2)cc1N1CCN(C)CC1 [TCMDC-139007] | 102
OC1(C(F)(F)F)CC(c2ccccc2)=NN1c1nncc(-c2ccccc2)n1 (centres unmarked) [TCMDC-123864] | 70.72
O=C(Nc1ccc(OC2CCN(Cc3ccsc3)CC2)c(Cl)c1)c1ccco1 [TCMDC-134271] | 9.288
NC1=NC2(CCCCC2)N(OCCCCCCc2ccccc2)C(N)=N1 [TCMDC-131605] | 26.32
CCCc1cc(Cc2cnc(N)nc2N)cc(CCC)c1OCCCCC(=O)OCC [TCMDC-137294] | 0.6782
O=C(Nc1ccc(Oc2ccccc2)cc1)N[C@@H](Cc1ccc(O)cc1)C(=O)NC1CCN(Cc2ccc(O)c([N+](=O)[O-])c2)C1 (some centres unmarked) [TCMDC-140421] | 0.03751
CN(C(=O)Nc1ccc(C(F)(F)F)cc1)C1CCN(CCCCCNC(=O)/C=C/c2ccc(Cl)c(Cl)c2)CC1 [TCMDC-139524] | 54.85
O=C(/C=C/c1ccc(Cl)c(Cl)c1)NCCCCCCN1CCCN(C(=O)Nc2cccc(C(F)(F)F)c2)CC1 [TCMDC-135934] | 13.78
NC(=O)c1cccc(CNC(=O)NC[C@H]2CN(Cc3ccc(Cl)c(Cl)c3)CCO2)c1 [TCMDC-138745] | 31.93
O=C(/C=C/c1ccc(Cl)c(Cl)c1)NCCCCCN1CCC(NC(=O)NCCc2ccccc2)CC1 [TCMDC-135707] | -32.39
Clc1cc(Br)ccc1-c1ccc(CNCC2CCNCC2)o1 [TCMDC-124617] | 29.69
Cc1nc2ccc3ccc(CNc4ccc(C#N)cc4)cc3c2c(=O)[nH]1 [TCMDC-137846] | -36.65
Cc1cc(-c2ncc[nH]2)ccc1-c1ccc(C(=O)N2CCc3cc4c(cc32)C2(CCN(C)CC2)CO4)cc1 [TCMDC-139079] | -8.812
N=C(N)c1ccc(NC(=O)Cc2nc3ccc(C(=N)N)cc3[nH]2)cc1 [TCMDC-131867] | 10.64
